Test results from PubChem BioAssay AID602396 (The Scripps Research Institute Molecular Screening Center, 2012).
Screen size: about 360,000 compounds; about 460 (0.13%) were called active. Only a selection was taken, and actives are over-represented in it overall. Values without a mark were called inactive.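 How the source made its calls: active means inhibition above the mean inhibition of all tested compounds plus 3 SD (cut at about 73% in these data); inactive means the rest.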

biological target: Nuclear receptor subfamily 5 group A member 2 (Homo sapiens) (UniProt O00482); experiment: LRH-1 (NR5A2) inverse agonists, primary screen, cell-based, luminescence, HEK293T, StAR-luciferase reporter (AID 602396); conditions: LRH-1 transfected, 24 h, at 3.6 µM, stronger effect = higher value;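 further: 0% = DMSO wells and 100% = reporter-only cells lacking LRH-1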
Sequence (O00482 whole entry, looked up): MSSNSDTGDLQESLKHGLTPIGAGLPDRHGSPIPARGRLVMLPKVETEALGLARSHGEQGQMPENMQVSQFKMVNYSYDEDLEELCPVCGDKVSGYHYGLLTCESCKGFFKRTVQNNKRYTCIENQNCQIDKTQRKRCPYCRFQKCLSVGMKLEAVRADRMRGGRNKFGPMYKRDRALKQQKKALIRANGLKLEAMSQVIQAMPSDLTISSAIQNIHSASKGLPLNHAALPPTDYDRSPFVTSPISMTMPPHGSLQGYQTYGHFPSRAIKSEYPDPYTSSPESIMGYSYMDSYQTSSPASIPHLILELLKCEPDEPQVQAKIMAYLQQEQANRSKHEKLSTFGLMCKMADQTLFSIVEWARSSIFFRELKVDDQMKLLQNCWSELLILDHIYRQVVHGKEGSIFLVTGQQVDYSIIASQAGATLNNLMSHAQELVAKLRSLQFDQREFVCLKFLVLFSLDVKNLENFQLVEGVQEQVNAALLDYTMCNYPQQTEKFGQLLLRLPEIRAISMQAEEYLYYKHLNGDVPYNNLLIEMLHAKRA

In order of rising inhibition:
1. CC(C)=NN1C(=O)c2ccccc2NC1(C)C  -62.5%
2. CCOc1ccc(Br)cc1S(=O)(=O)Nc1cccc(S(=O)(=O)N(CC)CC)c1  -37.2%
3. COc1ccc(Cn2c(-c3ccc(Cl)cc3)c[n+]3ccccc23)cc1  -37.2%
4. CCC1OC(C2CC2)CC2=C1C(=O)OC(C)(C)O2 (stereo not drawn)  -31.2%
5. C[n+]1cc(-c2ccccc2)oc1-c1ccccc1  -30.6%
6. COC1=CC(=O)OC(C)(c2ccccc2)C1 (stereo not drawn)  -28%
7. O=C(CSc1ccccn1)Nc1nc2c(ccc3ccccc32)s1  -23.7%
8. Cc1cccc2cc(CN(C(=O)c3cccs3)c3ccccc3)c(=O)[nH]c12  -23.1%
9. CSc1nnc(C2CCCN(CC(=O)Nc3ccccc3N3CCOCC3)C2)n1C(C)C (stereo not drawn)  -21.8%
10. CCc1ccccc1N1CN(Cc2ccco2)CNC1=S  -20.8%
11. COC(=O)[C@]1(C)N[C@H](CN(C)C(=O)c2ccc(C(C)(C)C)cc2)[C@@H]2C(=O)N(C)C(=O)[C@@H]21  -20.1%
12. CCCCn1c(N)c(N(CC)C(=O)c2ccccc2C(F)(F)F)c(=O)[nH]c1=O  -19.4%
13. CCCCCCNC(=O)O[C@]12C[C@@H](C(=O)OC)[C@@H](C(=O)OC)C[C@@]1(O)CN(S(=O)(=O)c1ccc(C)cc1)C2  -18%
14. C=CCn1c(SCC(=O)c2c(N)n(C)c(=O)n(C)c2=O)nc2sc(CC)cc2c1=O  -16.9%
15. COc1ccc(NC(=O)c2cccc3c2C(=O)N(CC2CCCO2)C3)cc1OC (stereo not drawn)  -15.8%
16. O=C(O)CCC(=O)N(Cc1ccco1)c1nc(-c2ccccc2)cs1  -15.1%
17. NC(=NC(=O)c1ccccc1)C1=C(O)CCC1=O  -13.8%
18. Cc1ccc(S(=O)(=O)N2C3C=CC(C3)C2C(=O)O)cc1 (stereo not drawn)  -13.6%
19. CCc1nc2c(OCc3ccc(F)c(F)c3)cccn2c1N(C)C(=O)c1ccco1  -12.9%
20. Cc1ccc(S(=O)(=O)N2CC[C@H]3[C@@H](C2)C(=O)C[C@@H](c2ccccc2)N3S(=O)(=O)c2ccc(C)cc2)cc1  -11.8%
21. CC1CCCCC1NC(=O)NC(=O)COC(=O)C1=NN(c2ccccc2)C(=O)CC1 (stereo not drawn)  -11.1%
22. CCN(CC)CCCNC(=O)c1c(O)c2cc(F)cc3c2n(c1=O)C(C)CC3 (stereo not drawn)  -10.8%
23. Nc1ccc(OCC(O)C[n+]2ccc(CCS(=O)(=O)[O-])cc2)cc1 (stereo not drawn)  -10.5%
24. COc1ccccc1-c1oc2ccccc2c1C#CCCCCO  -10.4%
25. Cc1ccn2c(=O)nc(SCC(=O)NCc3ccc4c(c3)OCO4)nc2c1  -9.89%
26. O=C(Nc1ccc([N+](=O)[O-])cc1)C1(c2ccccc2)CCOCC1  -9.79%
27. O=[N+]([O-])c1ccc2c(c1)C(O)n1nc(-c3ccccc3)nc1S2 (stereo not drawn)  -9.43%
28. c1cc(-c2ccc3[nH]ccc3c2)n2ccnc2c1  -8.26%
29. O=C(NNC(=O)c1cnccc1C(F)(F)F)c1ccc(Cl)cc1  -7.32%
30. Cc1cc(NC(=O)COC(=O)/C=C/c2ccc(C)o2)no1  -7.21%
31. CCCCN(C=O)c1c(CC)nc2c(OCCC3CCCCC3)cccn12  -7.2%
32. Cc1ccc(OS(=O)(=O)c2ccc(-c3csc(C)n3)s2)c(C)c1  -6.88%
33. O=C(Nc1cc(-c2ccccc2)nn1-c1ccccc1F)c1ccc([N+](=O)[O-])cc1  -5.47%
34. COCCN(C(=O)C(C)N1C(=O)c2ccccc2C1=O)c1c(N)n(CC(C)C)c(=O)[nH]c1=O (stereo not drawn)  -4.66%
35. CC(=O)Nc1ccc(SC[C@H](Cc2ccccc2)N2CC[C@@H](C)CCC2=O)cc1  -2.81%
36. CCC(c1nnnn1-c1ccc2c(c1)OCCO2)N1CCN(c2ccc(C(F)(F)F)cn2)CC1 (stereo not drawn)  -0.51%
37. NC(N)=N/N=C/c1ccc(OCc2ccc(Cl)cc2Cl)cc1  -0.41%
38. O=C(Nc1nnc(CCN2CCCCC2)s1)c1cccc(Cl)c1  0.75%
39. C[C@@H]1CN([C@@H](C)CO)C(=O)CCCn2cc(nn2)CO[C@H]1CN(C)S(=O)(=O)c1ccc(-n2cccn2)cc1  1.12%
40. CCC(=O)N(C)C(c1ccccc1Cl)c1nnnn1-c1c(C)cccc1C (stereo not drawn)  1.16%
41. CCN(CC)S(=O)(=O)c1cccc(C(=O)NCC(=O)OCC(=O)NCc2ccccc2)c1  1.85%
42. COc1ccc(N(C(=O)c2ccc(C)cc2)S(=O)(=O)c2cccs2)cc1  2.34%
43. COc1cc(OC)c2c(c1)OC(=O)CC2c1cc(OC)c(OC)c(OC)c1 (stereo not drawn)  2.48%
44. CC(=O)N1CCSc2ccc(S(=O)(=O)N3CCC(C)CC3)cc21  2.83%
45. O=C(NCc1ccncc1)C1CCCN(S(=O)(=O)c2ccc(Br)cc2)C1 (stereo not drawn)  2.98%
46. [2H]C(CCOS(N)(=O)=O)c1ccccc1 (stereo not drawn)  3.1%
47. O=C(Nc1ccccc1N1CCOCC1)c1ccc(OCc2cscn2)cc1  3.78%
48. CCOC(=O)C(C)Oc1cccc2c(=O)n(CC(=O)NCCc3ccc(OC)c(OC)c3)ccc12 (stereo not drawn)  3.91%
49. O=C(CN(Cc1ccccc1)C(=O)c1ccc2c(c1)OCCO2)NCc1ccc2c(c1)OCO2  4.07%
50. Cn1c(N)c(C(=O)COC(=O)COc2ccc(Cl)cc2)c(=O)n(C)c1=O  4.34%
51. Cc1ccc(CNC(=O)C2CCCN2S(=O)(=O)c2ccc3c(c2)C(C)(C)C(=O)N3C)cc1 (stereo not drawn)  4.35%
52. CC(=O)Nc1sc2c(c1C(c1cccc(F)c1)N1CCN(CCO)CC1)CCCC2 (stereo not drawn)  5.02%
53. CC1(C)C(=O)C2(CCCCC2)C(=O)OC1c1cccs1 (stereo not drawn)  5.23%
54. c1ccc(-c2nccc(-c3ccc(-n4cnc5ccccc54)cc3)n2)nc1  5.78%
55. Cn1c(N)cc(-c2ccc(F)cc2)c(C#N)c1=O  6%
56. CCn1nc(C)cc1C(=O)N1CCCC(C(=O)c2cccc(OC)c2)C1 (stereo not drawn)  6.22%
57. Cc1ccc(NC(=O)CSc2sc3c(O)cc(=O)[nH]c3c2C#N)cc1C  6.61%
58. CC1C=CCC2C(=O)N(c3cccc(C(=O)N4CCCCCC4)c3)C(=O)C12 (stereo not drawn)  6.85%
59. CC1CCCCC1NC(=O)CO/N=C/c1ccc(OC(F)F)cc1 (stereo not drawn)  6.95%
60. COc1ccc(OC)c(CCNC(=O)c2nn(C)c3c2CS(=O)(=O)c2ccccc2-3)c1  7.08%
61. CCN(CC)S(=O)(=O)c1ccc(OC)c(NC(=O)CCc2c(C)noc2C)c1  8.03%
62. CC12CN(NC(=O)c3ccc(Cl)cc3)C3(C#N)CC1CCC23C (stereo not drawn)  8.96%
63. COc1cc(S(=O)(=O)N2CCN(C(=O)C3CC3)CC2)ccc1NC(C)=O  9.23%
64. COCCCN1C(=O)C(=O)/C(=C(/O)c2ccc(S(=O)(=O)N3CCOCC3)cc2)C1c1ccc(F)cc1 (stereo not drawn)  9.93%
65. COC(=O)C1=NN(c2ccccc2)C2C(=O)N(c3ccccc3OC)C(=O)C12 (stereo not drawn)  10%
66. O=S(=O)(c1ccc(F)cc1)N1CCN(Cc2ccccc2C(F)(F)F)CC1  10.2%
67. Cc1cccc(N2CCN(C(=O)c3cc4c(=O)[nH]c5ccccc5c4n3C)CC2)c1C  11.6%
68. CCOCCCNC(=O)C(NC(=O)c1ccc(=O)[nH]c1)c1ccc(Cl)cc1 (stereo not drawn)  11.9%
69. Cc1cc(CNCc2c(C(=O)N(C)Cc3ccccc3)nc3ccccn23)nn1C  12.7%
70. CCOC(=O)N1CCN(S(=O)(=O)c2cc3c(cc2C)NC(=O)CO3)CC1  12.8%
71. CC(Nc1nc(C(F)(F)F)nc2ccccc12)c1cccs1 (stereo not drawn)  14.1%
72. COc1ccc(OC)c(NC(=O)c2ccc3c(c2)C(=O)N(c2ccc(OC(C)=O)cc2)C3=O)c1  15.1%
73. C=CCSC(CC)(CC)C(N)=O  16.1%
74. COc1ccccc1N1CCN(CC(=O)NCCc2ccc(S(N)(=O)=O)cc2)CC1  16.7%
75. O=C(Nc1c2c(nn1-c1cccc(Cl)c1)CS(=O)(=O)C2)c1cccs1  17.8%
76. CC(C)N(C)C(=O)CCc1nnc(CCc2c[nH]c3ccccc23)o1  18.1%
77. Cc1cc(Nc2ccc(C)c(C)c2)n2ncnc2n1  18.7%
78. CC(C)Nc1nc(NCCOc2ccccc2Cl)c2sccc2n1  18.8%
79. N=c1ccn(CC(=O)NC(N)=O)c2ccccc12  19.2%
80. O=C(NC1CCC(O)CC1)c1ccccc1OCc1ccc(F)cc1 (stereo not drawn)  21.9%
81. CCOC(=O)CN(C(=O)COc1nc(-c2ccccc2)cc(C)c1C#N)c1ccc(F)cc1  21.9%
82. CCC(C)(C)NC(=O)C(c1cccn1C)N(Cc1ccc(C)cc1)C(=O)Cn1nnc2ccccc21 (stereo not drawn)  22.9%
83. CCCOc1ccc(CN(CCO)CCO)cc1C(=O)OC  23.4%

For `O=C(NC(Nc1nc2ccc([N+](=O)[O-])cc2s1)(C(F)(F)F)C(F)(F)F)c1ccccc1`, the inhibition was 97.9% (active).
For `CC[C@H]1CN2CCc3cc(OC)c(OC)cc3[C@@H]2C[C@@H]1C[C@H]1NCCc2cc(OC)c(OC)cc21`, the inhibition was 103% (active).
In the case of `CC(C)(C)Nc1nc(-c2ccccn2)nc2ccccc12`, the inhibition is reported as 85% (active).
For `CCCCCCCCn1c2c(c(=N)c3c1CCC3)CCCC2`, the inhibition was 89.8% (active).
For `CCN1/C(=C\c2ccc3ccccc3[n+]2CC)Sc2cc(C)ccc21`, the inhibition was 93.7% (active).
